Measurements from PubChem BioAssay.

Tested on: Wnt5a (protein binding on small-molecule microarray)
Test: small molecules binding Wnt5a protein – biophysical, small-molecule microarray, 635/667 nm fluorescence, primary screen (AID 1142);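 also: fluorescence read at 667 nm with signal to noise per printed feature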
Conditions: 635 nm fluorescence, higher = more signal

| SMILES | composite z-score |
| --- | --- |
| CC[C@@H]1C=C(C(=O)O)[C@H](c2ccc(Br)cc2)N1S(=O)(=O)c1ccc(C)cc1 | -0.13 |
| O=C1c2ccccc2[C@](Cc2ccccc2I)(C(=O)NCCN2CCOCC2)[C@H](c2ccc(CO)cc2)N1Cc1ccccc1Cl | 0.66 |
| COC(=O)[C@@]1(Cc2ccc(OC)cc2)[C@H]2c3cc(C(=O)N4CCCC4)n(CCN4CNCC4=O)c3C[C@H]2CN1C(=O)c1ccccc1 | 2.12 |
| COC(=O)[C@@]1(Cc2ccc(OC)cc2)[C@@H]2C(=CC(=O)[C@H]2CC(=O)C(=O)N2CCCC2)CN1C(=O)c1ccccc1 | 0.292 |
| C=CCNC(=O)[C@@H]1[C@H]2C(=O)O[C@H](c3ccccc3)[C@H](c3ccccc3)N2[C@H](c2ccc(O)cc2)[C@@]12C(=O)N(C(=O)OCCOC)c1ccc(C#CCNC(N)=O)cc12 | 0.468 |
| Cc1ccc(S[C@]2(C(=O)NCCCN(C)C)CC(=O)N(Cc3cc(C(F)(F)F)cc(C(F)(F)F)c3)[C@@H]2c2ccc(CO)cc2)cc1 | -0.202 |
| COc1ccc([Si](C)(C)[C@H]2[C@H](CCO)O[C@@]3(C(=O)N(Cc4ccc(N(C=O)c5ccccc5)cc4)c4ccccc43)[C@@H]2C)cc1 | -0.308 |
| [N-]=[N+]=Nc1ccccc1[C@H]1OC(c2ccc(OCCCO)cc2)=N[C@@]1(CCS(=O)(=O)c1ccccc1)C(N)=O | 0.79 |
| NC(=O)NCC#Cc1ccc2c(c1)[C@]1(C(=O)N2)[C@H](c2ccccc2OCCO)N2[C@H](c3ccccc3)[C@H](c3ccccc3)OC(=O)[C@H]2[C@@H]1C(=O)Nc1nc2ccccc2s1 | -0.0307 |
| CCCC=C(CCC)[C@@H](NC(=O)c1cccs1)c1ccc(C(F)(F)F)cc1 | 0.374 |
| CN(C)C(=O)[C@]1(Cc2ccccc2N=[N+]=[N-])N=C(c2ccc(OCCCO)cc2)O[C@@H]1c1ccccc1N=[N+]=[N-] | 0.46 |
| COC(=O)[C@@]1(Cc2ccc(OC)cc2)[C@H]2c3cc(C(=O)N(C)C)n(Cc4ccccn4)c3C[C@H]2CN1C(=O)c1ccccc1 | 0.164 |
| COC(=O)[C@@]1(Cc2ccc(F)cc2)[C@H]2c3cc(C(=O)N4CCCC4)n(CCCNc4ncc(C(F)(F)F)cc4Cl)c3C[C@H]2CN1C(=O)c1ccccc1 | -0.026 |
| O=C(CS)NCCCCCCNC(=O)[C@@H]1C[C@@H]2C(=O)NCC(=O)N2[C@@H]1c1cccc(OCCO)c1 | 0.136 |
| CCOC(=O)C[C@H]1[C@H](OC(=O)c2ccccc2-c2ccccc2)[C@@H](NC(=O)CC(C)C)c2cc(OCCCO)ccc2N1C(=O)Cc1ccc(OC)cc1 | -0.0051 |
| COc1ccc([C@H]2OC[C@@H]3C[C@@H](Cc4ccccc4)C(=O)N32)cc1 | 0.157 |
| COc1ccc(CCNC(=O)[C@@]2(C)c3ccccc3C(=O)N(C(C)C)[C@H]2c2ccc(CO)cc2)cc1 | 0.435 |
| C=CCOC(=O)[C@@H]1[C@H]2C(=O)O[C@H](c3ccccc3)[C@H](c3ccccc3)N2[C@H](c2ccc(OCCOC(=O)[C@@H]3C[C@@H]4C(=O)NCC(=O)N4[C@@H]3c3ccc(O)cc3)cc2)[C@@]12C(=O)Nc1ccc(I)cc12 | 0.828 |

| SMILES | composite z-score |
| --- | --- |
| O=C1C[C@@](C(=O)NCCN2CCOCC2)(c2ccc([N+](=O)[O-])cc2)[C@@H](c2ccc(CO)cc2)N1CC12CC3CC(CC(C3)C1)C2 | 0.455 |
| COCCOC(=O)N1C(=O)[C@@]2(c3cc(C#CCC(C(=O)OC)C(=O)OC)ccc31)[C@H](C(=O)Nc1nc3ccccc3s1)[C@H]1C(=O)O[C@H](c3ccccc3)[C@H](c3ccccc3)N1[C@@H]2c1ccccc1OCCO | 0.346 |
| COC(=O)[C@@]1(Cc2ccccc2)[C@H]2c3cc(C(=O)N(C)C)n(Cc4ccsc4Br)c3C[C@H]2CN1C(=O)c1ccccc1 | 0.211 |
| CC1CC/C=C\[C@H]2OC34C=CCN(C(C)(C)C)C(=O)[C@H]3N(CCO)C(=O)[C@@H]4C2C(=O)O1 (stereo partly specified) | -0.276 |
| C=C(CCCC)/C(=C/C[C@@H](OC(C)=O)c1ccc(OCCO)cc1)c1cnc2ccccc2c1 | -0.0157 |
| CC(C)C(O)C1C=CC2C(=O)N(c3ccccc3)C(=O)C2N1Nc1ccc([N+](=O)[O-])cc1 (stereo unspecified) | 0.774 |
| C=C(COC)/C(=C/C[C@H](OC(C)=O)c1ccc(CO)o1)c1cc(C(=O)OC)ccc1OC | 0.122 |
| COC(=O)[C@@]1(Cc2ccc(OC)cc2)[C@H]2c3cc(C(=O)N(C)C)n(C)c3C[C@H]2CN1C(=O)c1ccccc1 | 0.485 |
| CCOC(=O)[C@H]1C/C=C/C[C@H](C(=O)OCC)C(=O)O[C@H]2[C@@H](OC)O[C@H](CO)[C@@H](OC(=O)c3c(OC)cccc3OC)[C@@H]2OC1=O | 0.172 |
| CC(C)NC(=O)[C@@]1(c2ccc([N+](=O)[O-])cc2)CC(=O)N(C2CCCCC2)[C@@H]1c1ccc(CO)cc1I | -0.0239 |
| CN1C(=O)C2C=CC(C(O)c3ccc([N+](=O)[O-])cc3)N(N3CCCCC3)C2C1=O (stereo unspecified) | 0.466 |
| COCCOC(=O)N1C(=O)[C@@]2(c3cc(C#CCNC(N)=O)ccc31)[C@H](C(=O)N1CCN(c3ncccn3)CC1)[C@H]1C(=O)O[C@H](c3ccccc3)[C@H](c3ccccc3)N1[C@@H]2c1ccc(OCCO)cc1 | 0.344 |
| O=C1NC(=O)C2C1C=CC(C(O)c1cc(C(F)(F)F)cc(C(F)(F)F)c1)N2Nc1ccccn1 (stereo unspecified) | -0.102 |
| COCCOC(=O)N1C(=O)[C@@]2(c3ccccc31)[C@H](C(=O)N1CCc3cc(OC)c(OC)cc3C1)[C@H]1C(=O)O[C@H](c3ccccc3)[C@H](c3ccccc3)N1[C@@H]2c1ccc(OCCO)cc1 | 0.146 |
| COC(=O)C(CC#Cc1ccc2c(c1)[C@]1(C(=O)N2)[C@H](C(=O)Nc2nc3ccccc3s2)[C@H]2C(=O)O[C@H](c3ccccc3)[C@H](c3ccccc3)N2[C@@H]1c1ccccc1OCCO)C(=O)OC | 0.573 |
| CN1C(=O)C2C=CC(C(O)c3ccccc3)N(N(c3ccccc3)c3ccccc3)C2C1=O (stereo unspecified) | -0.117 |
| COC(=O)[C@@]1(CCS(=O)(=O)c2ccccc2)N=C(c2ccc(OCCCO)cc2)O[C@H]1c1ccccc1CN=[N+]=[N-] | 0.351 |
| COC(=O)[C@H](Cc1ccccc1)N1CC2=C[C@@H](C3CC3)n3c(=O)n(C)c(=O)n3[C@H]2[C@@H]1[C@@H](O)Cc1ccccc1 | 0.0601 |
